Compounds with a hit are over-represented: about 1.8% of the library has one in this group of screens.
GLP1R cytotox: cytotoxicity in counter-screen for GLP-1R inverse agonists; Potency, µM (top dose mostly 38.3 µM), for the others: at the highest dose activity change, negative = inhibition, usual class: inhibitors; HEK293 cAMP-luciferase reporter cells, luminescence, 24 h; AID 624418; actives 0.13% (n = 410,000);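 also: loss of luciferase light is scored as toxicity; % is scaled to controls: 0 for no effect and ±100 for the full control effect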
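A 23 nL compound transfer followed 12 hours of cell culture at 37 deg C; exposure then lasted 24 hr. Luciferase assay detection reagent was dispensed and plates read for luminescence after a 12 min room-temperature wait.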
Pin1 inh: inhibitors of human Pin1; Potency, µM (top dose mostly 115 µM), for the others: at the top dose activity, negative = inhibition, most hits filed as inhibitors; actives 0.009% (n = 390,000); Q13526; AID 504891; Pin1 FP peptide displacement, HiFluor488, 10 min; active = well fitted inhibition curve with a large enough effect in the polarisation, with a control signal flat, not every such curve was filed as active; inconclusive = small, poorly fitted or top-dose-only effect, or effect the other way, or a change in a side signal; inactive = no such curve, though single readings can be large or run the other way; the % refers to the polarisation; also: % is scaled to controls: 0 for no effect and ±100 for the full control effect
Target sequence (Q13526 whole entry, looked up): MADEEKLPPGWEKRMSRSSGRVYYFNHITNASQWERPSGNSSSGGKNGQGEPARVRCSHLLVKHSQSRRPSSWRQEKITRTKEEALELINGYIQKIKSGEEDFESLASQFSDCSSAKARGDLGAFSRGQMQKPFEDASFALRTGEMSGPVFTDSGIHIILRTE
GLP-1R inv ag: GLP-1 receptor (human) inverse agonism; P43220; HEK293 GLP-1R CRE-luciferase, luminescence, 24 h; GLP-1R form is constitutively active; Potency, µM (titrated, usually from 38.3 µM), without a hit: at the highest dose activity change, negative = inhibition, actives largely listed as inhibitors; actives 1.6% (n = 410,000); also: % is scaled to controls: 0 for no effect and ±100 for the full control effect; nearly all actives have a fitted effect of over 55% in size
Target sequence (P43220 whole entry, looked up): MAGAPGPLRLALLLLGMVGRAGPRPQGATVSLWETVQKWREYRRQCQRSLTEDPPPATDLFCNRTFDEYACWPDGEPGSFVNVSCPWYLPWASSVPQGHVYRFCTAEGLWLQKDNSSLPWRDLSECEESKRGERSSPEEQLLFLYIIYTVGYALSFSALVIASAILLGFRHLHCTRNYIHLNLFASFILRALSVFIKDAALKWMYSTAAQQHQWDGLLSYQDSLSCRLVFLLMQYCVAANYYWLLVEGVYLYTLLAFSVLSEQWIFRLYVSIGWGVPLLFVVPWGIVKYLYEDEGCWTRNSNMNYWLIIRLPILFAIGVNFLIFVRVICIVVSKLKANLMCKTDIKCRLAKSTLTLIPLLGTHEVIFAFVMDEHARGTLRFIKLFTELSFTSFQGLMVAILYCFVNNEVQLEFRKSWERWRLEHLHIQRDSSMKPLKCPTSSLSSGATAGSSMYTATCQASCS
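Readout was luciferase luminescence, measured 12 min after detection reagent at room temperature. Beforehand, GLP-1R reporter HEK293 cells had sat 12 h, then received compounds for 24 hr at 37 deg C.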
GLP-1R agonist: GLP-1 receptor (human) agonism; AID 624172; actives 0.007% (n = 380,000); Potency, µM (highest dose often 45.6 µM), inactives show at the highest dose activation, hits mostly activators; HEK293 GLP-1R CRE-luciferase, luminescence, 4-6 h; cells express a hypersensitive GLP-1R form; also: % of control where 0% means no effect
Tb PGK inh: T. brucei PGK inhibition. P07378. PGK/GAPDH coupled, Kinase-Glo luminescence, 60 min. Potency, µM (series often up to 57.5 µM), for the others: at the highest dose activity change, negative = inhibition, hits mostly inhibitors. actives 0.043% (n = 380,000). AID 602233; also: % is scaled to controls: 0 for no effect and ±100 for the full control effect; nearly all actives have a fitted effect of over 60% in size
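Luminescent ATP detection (Kinase-Glo Plus) follows a 60-minute room-temperature incubation, with wells lacking PGK as controls. Buffer: 100 mM TEA (pH 7.6), 5 mM MgCl2, 0.01% Tween-20. Coupling enzyme GAPDH (100 nM final) supplies unstable 1,3-BPG in-well.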
Tb PFK block: blocks T. brucei phosphofructokinase; O15648; T. brucei PFK, ADP-Glo luminescence; Potency, µM (titrated, usually from 57.5 µM), inactives show at the top dose activity, negative = inhibition, usual class: inhibitors; actives 0.17% (n = 330,000); AID 485367;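 also: 0% = uninhibited 1x PFK enzyme wells and -100% = no-enzyme wells; nearly all actives have a fitted effect of over 60% in size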
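In TEA buffer at pH 8.0 with 5 mM MgCl2, enzyme (1.25 nM) converted F6P (0.5 mM) and ATP (0.1 mM) for 45 min at room temperature. ADP product was read by luciferase luminescence.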
* marks the source's active call; other numbers are inactive results; i = inactive; ? = inconclusive; . = no result shown. Unless noted, calls follow the shape of the dose curve; as a rule, active = well fitted curve in the direction sought with a large enough effect; inconclusive = small, poorly fitted or top-dose-only effect, or another doubt; inactive = no such curve, though single readings can be large; an effect the other way counts as inactive or inconclusive. Potency is read from the fitted curve at half-maximal effect.

SMILES	GLP1R cytotox	Pin1 inh	GLP-1R inv ag	GLP-1R agonist	Tb PGK inh	Tb PFK block
S=C(NCc1ccccc1)NNc1ccccc1	8.91µM*	4.3%	10µM*	0.8%	4.1%	-7.5%
S=C1NCCc2ccccc2C1c1ccccc1 (stereo not given)	?	-3.6%	11.2µM*	0.7%	5.9%	1.8%
CCCCNc1c(-c2cccc(SC(C)CC)c2)nc2ccc(Cl)cn12 (stereo not given)	1.2%	11.2%	10µM*	8.3%	i	4.2%
Cc1ccc2c(Sc3ccc(Cl)cc3)c(C(=O)N3CCC(C)CC3)[nH]c2c1	-10.1%	41.0%	10µM*	.	i	.
C/C(=N\NC(=O)COc1cccc(C)c1)c1ccc2ccccc2c1O	1.1%	4.2%	1.12µM*	0.5%	-0.3%	16.7%
NC(=O)c1cc2ccncc2c2ccccc12	-14.3%	1.5%	1µM*	-6.0%	1.2%	0.3%
O=C(Nc1nc(-c2ccc(Cl)cc2Cl)cs1)c1ccc(OCC2CCCO2)cc1 (stereo not given)	-1.1%	14.2%	7.08µM*	4.7%	i	1.7%
CCCCc1c(C)nc2c(-c3ccc(OC)cc3)c(C)[nH]n2c1=O	-15.4%	-5.7%	-4.0%	0.7%	i	.
O=C(c1ccc2c(=O)n3c(nc2c1)CCCCC3)N1CCN(c2ccc(F)cc2)CC1	3.6%	-6.1%	5.01µM*	18.4%	i	3.0%
NC(=O)C1CCN(c2nc(-c3cccc(C(F)(F)F)c3)cs2)CC1	.	-3.2%	.	.	.	.
CCN(CC)C(=S)NC(=O)c1ccc(F)cc1	3.55µM*	7.2%	?	6.6%	-3.8%	-1.7%
Cc1ccc(S(=O)(=O)c2c(C)cc(C)nc2Oc2cccc(C(F)(F)F)c2)cc1	4.4%	4.6%	5.01µM*	-10.4%	-2.3%	-0.3%
O=C(NCCN1CCOCC1)c1ccc(Cl)c(S(=O)(=O)N2CCCCC2)c1	6.3%	4.7%	-5.9%	3.3%	i	1.2%
CCCc1c(C(=O)N/N=C/C(C)=C/c2ccccc2)nnn1-c1nonc1N	-1.4%	-7.7%	-10.5%	-0.1%	-2.7%	-0.3%
COc1ccc(-c2cn3cccnc3n2)cc1NC(=O)COc1ccccc1	-22.9%	0.7%	-9.5%	.	1.2%	.
Cc1ccccc1Nc1nnc(-c2ccc(C)c(S(=O)(=O)N3CCCCC3)c2)c2ccccc12	0.8%	?	3.16µM*	.	-1.4%	.
CCC(C)Sc1cccc(-c2nc3cnccn3c2NC2CCCCC2)c1 (stereo not given)	113.3%	?	10µM*	-1.9%	2.3%	11.0%
COc1ccccc1C1CC(c2ccc(NS(C)(=O)=O)cc2)=NN1C(=O)c1ccccc1 (stereo not given)	6.4%	8.9%	-19.9%	5.3%	i	-4.5%
CCN(Cc1ccccc1)Cc1c(O)ccc2c(=O)c(-c3ccccc3Cl)c(C(F)(F)F)oc12	30.5%	2.3%	-14.9%	.	.	.
Cc1cc(C)c(S(C)(=O)=O)c(Oc2ccc(C(C)(C)C)cc2)n1	9.3%	-3.4%	11.2µM*	4.3%	i	-2.1%
C/C(=N\NC(=O)c1ccccc1OCc1ccc(F)cc1)c1ccccn1	?	5.1%	5.01µM*	14.9%	i	-0.8%
CC(NC(=O)CCCC1=NS(=O)(=O)c2ccccc2N1)c1ccccc1 (stereo not given)	-3.8%	-1.3%	-0.8%	.	i	.
COc1ccc(CNC(=O)C(c2ccc(C)o2)N(C(=O)c2csnn2)c2ccc(C(C)C)cc2)cc1 (stereo not given)	-7.0%	10.7%	10µM*	-2.7%	11.0%	1.1%
Cc1ccc(NC(=O)CSc2nncn3c2cc2sccc23)cc1F	-6.6%	25.1%	1.1%	.	-9.4%	.
CC(CNC(=O)c1cnn(-c2ccc(F)cc2)c1-n1cccc1)c1ccccc1 (stereo not given)	2.2%	?	10µM*	10.7%	0.5%	.
SMILES	GLP1R cytotox	Pin1 inh	GLP-1R inv ag	GLP-1R agonist	Tb PGK inh	Tb PFK block
COc1cc(NC(=O)c2ccc(S(=O)(=O)N(C)c3ccccc3)cc2)cc(OC)c1	-12.2%	13.9%	10µM*	1.7%	-9.6%	0.0%
O=C1OCCN1C(=O)[C@H]1[C@H](c2ccc([N+](=O)[O-])cc2)C(c2ccc(F)cc2)=NN1c1ccccc1	-10.8%	4.2%	?	0.4%	i	-1.9%
CCCC1OC2C[C@@H]3[C@H]4CCC5=CC(=O)C=C[C@]5(C)[C@H]4C(O)C[C@]3(C)[C@]2(C(=O)CO)O1 (stereo not given in full)	.	-4.3%	.	.	.	.
Cc1cc(C)c(S(=O)(=O)Nc2ccc(-c3ccc(N4CCCCC4)nn3)cc2)cc1C	-7.5%	14.5%	-6.8%	.	-1.5%	.
O=C(Nc1ccc2c(c1)OCCO2)c1ccc(Br)s1	?	-3.3%	10µM*	-13.2%	3.7%	0.0%
CCCN(CC(=O)Nc1ccccc1OC)C(=O)CC1CCCC1	14.2%	3.0%	8.91µM*	1.4%	1.2%	12.8%
Cc1ccc(-c2ccc(C3C4C=CCCC4(C)C(=O)N3Cc3ccccc3)c(F)c2)cc1 (stereo not given)	.	-2.7%	.	.	.	.
O=C(Nc1cc(-c2ccccc2)nn1C1CCCCC1)c1ccc(Cl)cc1	-17.8%	-0.2%	10µM*	-2.4%	-8.5%	2.0%
O=C1CCN(Cc2nc(-c3ccc(Cl)cc3)no2)CCN1	-0.7%	-1.5%	4.47µM*	0.1%	-3.6%	-5.2%
CN1CCN(c2cccc(CNc3nn4c(=O)c5ccccc5nc4s3)c2)CC1	.	-36.1%	.	.	.	.
c1cc(SC2CCCCC2)cc(-c2nc3cnccn3c2NC2CCCCC2)c1	112.7%	?	?	-5.2%	3.1%	0.0%
N#Cc1nc(Nc2cc(F)cc(F)c2)c2ncn(CCO)c2n1	.	13.6%	.	.	.	.
CC(C)(c1ccccc1)c1ccc(OCCCN2CCNCC2)cc1	?	-2.9%	1.12µM*	11.6%	-5.6%	-6.6%
Cc1ccc2nc(-c3ccc(NC(=S)NC4CC(C)(C)NC(C)(C)C4)cc3)sc2c1	?	11.9%	5.01µM*	5.2%	-6.1%	-2.6%
COc1ccc(N(C)C(=O)CCn2cnc3onc(-c4ccc(F)cc4)c3c2=O)c(OC)c1	-1.2%	-4.4%	?	.	-0.2%	.
Cn1c(=N)n(CC(=O)O)c2ccccc21	19.9%	-0.2%	21.8%	8.0%	i	2.5%
